Test results as given in PubChem BioAssay (EPA / NIEHS).
Activity calls are given as the source filed them. Rule for the calls: active = hit-call score of the fitted dose curve at least 0.9, where 1 is the maximum; inactive = score below 0.9.

Assays:
[1] = APR_HepG2_NuclearSize_72hr: Apredica 72-hour HepG2 Assay for Nuclear Size (AID 2282925); details: high-content imaging, actives raise or lower the signal
How it was run: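 Compounds (0.39–200 uM, final DMSO 0.5%) were applied to HepG2 for 72 hr. Cells were then formaldehyde-fixed, permeabilized and labelled with Hoechst 33342. Nuclear diameter was quantified from six images per well.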

[2] = ATG_CRE_CIS: Attagene CIS-FACTORIAL HepG2 Assay for human cAMP Responsive Element (CRE) binding protein 3 (AID 2282926); details: HepG2 CRE cis-reporter, Attagene multiplexed mRNA; actives raise or lower the signal
How it was run: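 Capillary electrophoresis of 6-FAM-labelled, HpaI-digested PCR products quantified reporter transcripts. These came from HepG2 transiently transfected with cis-element reporters and exposed to test chemicals for 24 hours, with DMSO defining baseline activity.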

[3] = biological target: CCAAT/enhancer-binding protein beta (Homo sapiens) (UniProt P17676); assay: ATG_C_EBP_CIS: Attagene CIS-FACTORIAL HepG2 Assay for human CCAAT/Enhancer Binding Protein (C/EBP) beta (AID 2282927); details: HepG2 Attagene cis-factorial transcription factor reporter; actives raise or lower the signal
How it was run: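 Chemical-treated HepG2 cells (24 h) bearing cis-regulated reporter constructs were processed for total RNA, then reverse transcription, PCR amplification, fluorescent primer extension and fragment analysis; gain- and loss-of-signal were fitted against DMSO.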

[4] = ATG_CMV_CIS: Attagene CIS-FACTORIAL HepG2 Assay for human CMV (Internal Marker) (AID 2282928); details: HepG2 CMV promoter reporter, transcription factor profiling; actives raise or lower the signal;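 note: endpoint acts as a background internal control marker rather than a target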
How it was run: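 Readout: fluorescent reporter cDNA fragments separated by capillary electrophoresis after RT-PCR and HpaI cut. Cells: HepG2 carrying transfected cis-promoter reporter constructs, dosed 24 h. Endpoint serves as background internal-marker control, fit bidirectionally versus DMSO.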

[5] = ATG_DR4_LXR_CIS: Attagene CIS-FACTORIAL HepG2 Assay for human Liver X Receptor (LXR), DR4 submotif (AID 2282929); details: HepG2 Attagene DR4 cis-reporter, mRNA transcription; actives raise or lower the signal
How it was run: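 HepG2, transient MRTU transfection, cis-element (DR4) promoter; 24 h compound exposure; total RNA → oligo(dT) RT → PCR → 6-FAM primer extension → HpaI cut → CE. Gain/loss vs DMSO, bidirectional fit.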

[6] = biological target: Aryl hydrocarbon receptor (Homo sapiens) (UniProt P35869); assay: ATG_Ahr_CIS: Attagene CIS-FACTORIAL HepG2 Assay for human Aryl Hydrocarbon Receptor (Ahr) (AID 2282930); details: HepG2 AhR cis-factorial reporter transcription; actives raise or lower the signal
How it was run: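 Following 24 h of chemical dosing, transfected HepG2 liver cells with cis-driven reporter units were lysed for RNA; reporter mRNA was quantified via RT-PCR and capillary electrophoresis, and responses fitted bidirectionally from DMSO.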

[7] = ATG_AP_1_CIS: Attagene CIS-FACTORIAL HepG2 Assay for human Activator Protein 1 (AP-1) (AID 2282931); details: HepG2 Attagene cis-factorial AP-1 reporter mRNA; actives raise or lower the signal
How it was run: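 Transient MRTU transfection of HepG2 → 24 h chemical treatment → RNA isolation, RT-PCR, 6-FAM labelling, HpaI digest → capillary electrophoresis. Fit: bidirectional, DMSO negative control.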

[8] = ATG_AP_2_CIS: Attagene CIS-FACTORIAL HepG2 Assay for human Activator Protein 2 (AP-2) (AID 2282932); details: HepG2 AP-2 cis-reporter, Attagene transcription factor profiling; actives raise or lower the signal
How it was run: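 Assay in transfected HepG2 with promoter-regulated reporters, 24 h incubation after dosing. Signal is reporter mRNA fluorescence (RT-PCR, capillary electrophoresis), analysed for both increases and decreases relative to DMSO controls.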

[9] = ATG_BRE_CIS: Attagene CIS-FACTORIAL HepG2 Assay for human Bone Morphogenetic Protein (BMP) Response Element (BRE) (AID 2282933); details: HepG2 BMP response element reporter, Attagene transcription factor profiling; actives raise or lower the signal
How it was run: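 Endogenous transcription factor activity read in transiently transfected HepG2 cells after 24 h chemical exposure. Bidirectional curve fitting against DMSO; readout is reporter transcript level by RT-PCR with capillary electrophoresis of labelled products.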

[10] = biological target: Retinoic acid receptor alpha (Homo sapiens) (UniProt P10276); assay: ATG_DR5_RAR_CIS: Attagene CIS-FACTORIAL HepG2 Assay for human Retinoic Acid Receptor Alpha (RARE), DR5 submotif (AID 2282934); details: HepG2 Attagene cis-factorial RARE DR5 reporter, mRNA; actives raise or lower the signal
How it was run: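 Transfected HepG2 reporter cells are exposed to chemicals for 24 h. Then RNA is extracted and the DR5 element reporter transcript is measured by RT-PCR and capillary electrophoresis, with bidirectional curve fitting relative to DMSO.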

[11] = biological target: Transcription factor E2F1 (Homo sapiens) (UniProt Q01094); assay: ATG_E2F_CIS: Attagene CIS-FACTORIAL HepG2 Assay for human E2F Transcription Factor 1 (AID 2282935); details: HepG2 Attagene cis-reporter, E2F reporter RNA transcripts; actives raise or lower the signal
How it was run: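 In this cis-factorial format, endogenous factor activity drives transfected reporters in HepG2; transcripts collected at 24 h are quantified by fluorescence after RT-PCR and capillary separation.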

[12] = ATG_E_Box_CIS: Attagene CIS-FACTORIAL HepG2 Assay for human Enhancer Box (E-box) (AID 2282936); details: HepG2 E-box cis-reporter transcription, actives raise or lower the signal
How it was run: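 Measured 24 h post-dosing in HepG2 cells transfected with multiple cis-regulated reporter units, signal being reporter mRNA induction detected by fluorescent RT-PCR with capillary electrophoresis; gain or loss fitted against DMSO.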

[13] = ATG_M_61_CIS: Attagene CIS-FACTORIAL HepG2 Assay for M61 Transcription Factor (Internal Marker) (AID 2282937); details: HepG2 Attagene CIS-FACTORIAL M61 internal marker reporter; actives raise or lower the signal
How it was run: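 Human liver HepG2, transient MRTU transfection (cis promoter elements), 24 h compound. Total RNA → oligo(dT) RT → PCR → FAM label → HpaI → CE. Internal background marker; bidirectional fitting, DMSO = baseline.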

[14] = ATG_EGR_CIS: Attagene CIS-FACTORIAL HepG2 Assay for human Early Growth Response 1 (EGR1) (AID 2282938); details: HepG2 Attagene CIS-FACTORIAL EGR reporter mRNA; actives raise or lower the signal
How it was run: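 Transient transfection of human HepG2 with multiple cis-regulated reporter units, chemical exposure 24 h, total RNA isolated. Reverse transcription, PCR, fluorescent labelling and capillary electrophoresis quantify reporter transcripts; activity fitted bidirectionally against DMSO.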

[15] = ATG_M_19_CIS: Attagene CIS-FACTORIAL HepG2 Assay for M19 Transcription Factor (Internal Marker) (AID 2282939); details: HepG2 Attagene CIS-FACTORIAL M19 internal marker reporter; actives raise or lower the signal
How it was run: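 Internal marker readout, fitted in both directions against DMSO, from HepG2 cells carrying transfected cis-element reporter constructs; RT-PCR and capillary electrophoresis of reporter mRNA after 24 h exposure.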

[16] = ATG_ERE_CIS: Attagene CIS-FACTORIAL HepG2 Assay for Estrogen Response Element (ERE) (AID 2282940); details: HepG2 ERE cis-reporter, Attagene RNA transcript; actives raise or lower the signal
How it was run: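 After 24 h compound treatment, RNA from transfected HepG2 cells was reverse-transcribed, reporter cDNA PCR-amplified, FAM-labelled, HpaI-cut and resolved by capillary electrophoresis. ERE-driven cis reporter transcripts reflect endogenous factors; gain or loss scored against DMSO.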

[17] = ATG_Ets_CIS: Attagene CIS-FACTORIAL HepG2 Assay for human Erythroblast Transformation Specific (ETS) (AID 2282941); details: HepG2 ETS cis-reporter transcription, actives raise or lower the signal
How it was run: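 RT-PCR/capillary electrophoresis fluorescence read-out of reporter mRNA; HepG2 transient multi-reporter transfection; 24 h compound exposure; gain or loss of signal fitted bidirectionally relative to DMSO.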

[18] = biological target: Hepatocyte nuclear factor 3-beta (Homo sapiens) (UniProt Q9Y261); assay: ATG_FoxA2_CIS: Attagene CIS-FACTORIAL HepG2 Assay for human Forkhead box A2 (FOXA2) (AID 2282942); details: HepG2 cis-reporter transcription factor activity, 24 h; actives raise or lower the signal
How it was run: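 Transient MRTU transfection of HepG2 liver cells; 24 h treatment; total RNA → oligo(dT) RT → PCR → FAM primer extension → HpaI cut → CE. Bidirectional fit vs DMSO.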

[19] = ATG_GATA_CIS: Attagene CIS-FACTORIAL HepG2 Assay for human GATA Binding Protein (AID 2282944); details: HepG2 GATA cis-element reporter, Attagene multiplex mRNA; actives raise or lower the signal
How it was run: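 Reporter transcripts from a GATA cis-regulated unit, among multiplexed reporters in transfected HepG2 cells, were measured by RT-PCR with capillary electrophoresis after 24 h dosing. Induction or loss scored relative to DMSO.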

[20] = ATG_FoxO_CIS: Attagene CIS-FACTORIAL HepG2 Assay for human Forkhead box O (FoxO) (AID 2282943); details: HepG2 Attagene cis-reporter, FoxO element, mRNA; actives raise or lower the signal
How it was run: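 24 h chemical exposure, HepG2 with transient cis-MRTU transfection. RNA extraction, oligo(dT) RT, reporter-specific PCR, primer-extension labelling, HpaI digestion, CE fragment analysis; bidirectional fit, DMSO baseline.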

Measured: outcome

Hepatocyte nuclear factor 3-beta (Homo sapiens), sequence (Q9Y261 whole entry, looked up): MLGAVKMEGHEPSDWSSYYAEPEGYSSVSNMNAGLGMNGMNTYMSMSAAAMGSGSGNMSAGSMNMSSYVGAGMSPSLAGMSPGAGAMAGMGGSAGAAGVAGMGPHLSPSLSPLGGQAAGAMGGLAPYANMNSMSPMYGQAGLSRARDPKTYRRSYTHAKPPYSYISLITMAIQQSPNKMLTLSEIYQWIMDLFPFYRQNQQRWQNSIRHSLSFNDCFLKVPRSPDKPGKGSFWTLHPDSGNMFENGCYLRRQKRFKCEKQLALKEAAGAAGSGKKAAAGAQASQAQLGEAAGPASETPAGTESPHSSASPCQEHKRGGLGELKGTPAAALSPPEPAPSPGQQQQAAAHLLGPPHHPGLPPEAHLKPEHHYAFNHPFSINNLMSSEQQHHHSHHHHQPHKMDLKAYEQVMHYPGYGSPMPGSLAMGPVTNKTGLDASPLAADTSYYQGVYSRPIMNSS
Aryl hydrocarbon receptor (Homo sapiens), sequence (P35869 whole entry, looked up): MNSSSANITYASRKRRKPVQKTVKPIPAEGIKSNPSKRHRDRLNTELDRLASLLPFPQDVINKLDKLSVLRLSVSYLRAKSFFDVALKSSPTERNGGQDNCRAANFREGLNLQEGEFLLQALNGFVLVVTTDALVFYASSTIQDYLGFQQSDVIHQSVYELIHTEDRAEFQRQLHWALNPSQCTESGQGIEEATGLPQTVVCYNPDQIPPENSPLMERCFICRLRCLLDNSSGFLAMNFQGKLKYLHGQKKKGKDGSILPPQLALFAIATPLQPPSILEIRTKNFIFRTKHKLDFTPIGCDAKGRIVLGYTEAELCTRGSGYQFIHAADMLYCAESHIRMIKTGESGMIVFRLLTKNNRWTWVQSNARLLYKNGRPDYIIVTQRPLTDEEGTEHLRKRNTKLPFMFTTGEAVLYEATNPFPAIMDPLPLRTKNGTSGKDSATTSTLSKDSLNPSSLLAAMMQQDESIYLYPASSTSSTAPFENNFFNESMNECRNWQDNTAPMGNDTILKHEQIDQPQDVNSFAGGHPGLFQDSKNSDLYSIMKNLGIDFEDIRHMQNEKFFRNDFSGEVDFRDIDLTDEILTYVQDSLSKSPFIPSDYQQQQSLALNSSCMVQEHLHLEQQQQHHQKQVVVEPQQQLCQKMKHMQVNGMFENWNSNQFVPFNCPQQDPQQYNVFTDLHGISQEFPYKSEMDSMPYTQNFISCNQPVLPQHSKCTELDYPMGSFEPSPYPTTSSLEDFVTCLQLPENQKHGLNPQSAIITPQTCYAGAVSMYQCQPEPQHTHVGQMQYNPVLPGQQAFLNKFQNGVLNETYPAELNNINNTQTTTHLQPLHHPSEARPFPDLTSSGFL
Transcription factor E2F1 (Homo sapiens), sequence (Q01094 whole entry, looked up): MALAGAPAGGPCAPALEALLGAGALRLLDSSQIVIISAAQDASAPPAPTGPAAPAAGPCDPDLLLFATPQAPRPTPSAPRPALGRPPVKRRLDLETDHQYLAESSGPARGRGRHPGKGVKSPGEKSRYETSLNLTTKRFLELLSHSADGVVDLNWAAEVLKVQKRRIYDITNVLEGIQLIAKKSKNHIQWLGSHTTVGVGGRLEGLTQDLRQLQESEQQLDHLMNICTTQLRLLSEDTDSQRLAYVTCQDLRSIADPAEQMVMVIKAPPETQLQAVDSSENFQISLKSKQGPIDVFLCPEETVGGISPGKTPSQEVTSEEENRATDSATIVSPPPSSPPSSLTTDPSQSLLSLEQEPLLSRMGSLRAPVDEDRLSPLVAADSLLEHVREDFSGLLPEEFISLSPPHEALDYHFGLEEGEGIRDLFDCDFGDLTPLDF
CCAAT/enhancer-binding protein beta (Homo sapiens), sequence (P17676 whole entry, looked up, the tested form may be a part): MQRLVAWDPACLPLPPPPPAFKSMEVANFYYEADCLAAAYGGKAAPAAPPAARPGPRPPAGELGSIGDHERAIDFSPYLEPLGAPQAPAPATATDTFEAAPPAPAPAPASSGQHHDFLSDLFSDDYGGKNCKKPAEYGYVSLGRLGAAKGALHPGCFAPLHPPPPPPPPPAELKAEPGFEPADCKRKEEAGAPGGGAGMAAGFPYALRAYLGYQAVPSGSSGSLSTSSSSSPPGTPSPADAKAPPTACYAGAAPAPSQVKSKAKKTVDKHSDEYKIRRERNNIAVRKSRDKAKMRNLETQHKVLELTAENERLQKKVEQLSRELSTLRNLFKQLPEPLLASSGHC
Retinoic acid receptor alpha (Homo sapiens), sequence (P10276 whole entry, looked up): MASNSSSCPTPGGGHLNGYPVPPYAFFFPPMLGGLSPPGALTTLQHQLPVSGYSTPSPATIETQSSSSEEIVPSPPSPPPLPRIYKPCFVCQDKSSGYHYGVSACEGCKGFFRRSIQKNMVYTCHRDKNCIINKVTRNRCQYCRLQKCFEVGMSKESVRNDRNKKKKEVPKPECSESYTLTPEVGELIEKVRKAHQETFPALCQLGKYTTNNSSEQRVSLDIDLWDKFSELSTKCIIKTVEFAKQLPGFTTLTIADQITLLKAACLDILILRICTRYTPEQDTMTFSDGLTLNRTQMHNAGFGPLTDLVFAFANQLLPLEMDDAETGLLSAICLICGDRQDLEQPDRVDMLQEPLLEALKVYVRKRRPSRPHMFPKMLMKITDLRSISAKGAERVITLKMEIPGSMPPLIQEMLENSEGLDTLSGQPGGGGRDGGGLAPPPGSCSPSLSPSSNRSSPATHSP

COP(N)(=O)SC (configuration not stated)
not listed: [20]
inactive: all other assays above

CN(C)C(=S)SSC(=S)N(C)C
not listed: [7]
inactive: all other assays above

Cc1c(F)c(F)c(COC(=O)C2C(/C=C(\Cl)C(F)(F)F)C2(C)C)c(F)c1F (configuration not stated)
not listed: [7]
inactive: all other assays above

COC(=O)C(C)Oc1ccc(Oc2ccc(Cl)cc2Cl)cc1 (configuration not stated)
not listed: [7] | [16] | [20]
inactive: all other assays above

COc1cnc(OC)n2nc(NS(=O)(=O)c3c(OCC(F)F)cccc3C(F)(F)F)nc12
not listed: [7] | [10]
inactive: all other assays above
